# Test results published in PubChem BioAssay (NCATS).
# Values joined by “and” are separate entries in the source; they are usually repeats but may differ in a detail not shown here. Equal entries are not always repeated. Unmarked numbers belong to inactive results. Inconclusive results are not listed. Entries that show only a call come without a potency. Active and inactive are the calls of the source. Unless noted, the call rests on the fitted dose curve; in most records, active means well fitted curve in the direction sought with a large enough effect; inconclusive means small, poorly fitted or top-dose-only effect, or another doubt; inactive means no such curve, though single readings can be large; an effect the other way counts as inactive or inconclusive.
# Key:
# [1] = Cellular Toxicity (caspase-3) Jurkat (AID 655); conditions: Jurkat caspase-3 activation, luminescence; caspase-3 activation: at 92.2 µM (top of the series), DMSO = 0%, tamoxifen = 100%;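 further: cells exposed to compound for 16 h at 37 °C before reading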; further: potency means the concentration at half of the fitted maximal effect
# Procedure, shortened: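 Jurkat cells (5000/well) in complete medium exposed 16 h at 37 C; caspase-3/7 activity read by Caspase-Glo luminescence after 20 min at room temperature. Normalized to DMSO and 100 uM tamoxifen; AC50 from Hill fits.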
# [2] = Cellular Toxicity (caspase-3) SHSY5Y (AID 657); conditions: SH-SY5Y caspase-3 activation; series mostly up to 91.7 µM
# Procedure, shortened: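 SH-SY5Y human neuroblastoma cells, 1500/well, exposed to compound for 16 hours at 37 °C in complete medium. Caspase-3/7 activity read by Caspase-Glo luminescence after 1 hr at room temperature, normalized to DMSO and 10 uM staurosporine; AC50 from Hill fit.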
# [3] = Cellular Toxicity (caspase-3) BJ (AID 658); conditions: BJ fibroblasts, luminescence; Potency: caspase-3 activation; series mostly up to 91.7 µM; further: potency means the concentration at half of the fitted maximal effect
# Procedure, shortened: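 Readout: Caspase-Glo 3/7 luminescence increase in BJ cells after 16 hr treatment at 37 °C. Staurosporine and tamoxifen served as positive controls; AC50 values came from Hill modelling of data normalized to DMSO and 10 uM staurosporine.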
# [4] = Cellular Toxicity (caspase-3) MRC-5 (AID 659); conditions: MRC-5 cells, luminescence, normalized: DMSO 0%, 10 µM staurosporine 100%; series mostly up to 91.7 µM
# Procedure, shortened: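 Concentration-dependent caspase 3/7 activation is measured in human normal lung fibroblasts (MRC-5) following 16-hour treatment. AC50 values come from standard Hill-equation modeling of luminescence normalized to DMSO and 10 uM staurosporine.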
# [5] = Cell Viability - LYMP2-001 (AID 921); conditions: LYMP2-001 lymphoblastoid cell viability; series mostly up to 92.2 µM; further: nearly all actives have a fitted effect of over 70% in size; further: potency means the concentration at half of the fitted maximal effect
# Procedure, shortened: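 Human lymphoblastoid LYMP2-001 cells, 2500 per well, in complete medium, treated 24 h at 37 C. Viability from cellular ATP by CellTiter-Glo luminescence; AC50 from Hill-equation fits of qHTS concentration-response.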
# [6] = MultiTox-Fluor Cytotoxicity Assay - LYMP1-001 - Dead Cells (AID 946); conditions: LYMP1-001 lymphoblastoid cells, dead-cell protease fluorescence; series mostly up to 92.2 µM; further: potency means the concentration at half of the fitted maximal effect
# Procedure, shortened: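 In this qHTS, 15 uM tetraoctylammonium bromide defined 100% and DMSO defined basal activity. Lymphoblastoid cells (LYMP1-001, 2500 per well) received compound for 16 hr at 37 C before a fluorogenic dead-cell substrate readout at 485/520 nm.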
# [7] = MultiTox-Fluor Cytotoxicity Assay - LYMP1-001 - Live Cells (AID 947); conditions: LYMP1-001 lymphoblastoid cells, live-cell protease fluorescence viability; series mostly up to 92.2 µM; further: potency means the concentration at half of the fitted maximal effect
# [8] = MultiTox-Fluor Cytotoxicity Assay - LYMP1-003 - Dead Cells (AID 961); conditions: LYMP1-003 lymphoblastoid cells, dead-cell protease fluorescence; series mostly up to 92.2 µM; further: nearly all actives have a fitted effect of over 70% in size; further: potency means the concentration at half of the fitted maximal effect
# Procedure, shortened: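 Acute toxicity is scored as increased dead-cell protease activity in human lymphoblastoid LYMP1-003 cells after 16 h compound exposure in complete culture medium. Activity is normalized to DMSO basal and 15 uM tetraoctylammonium bromide as full response.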
# [9] = MultiTox-Fluor Cytotoxicity Assay - LYMP1-003 - Live Cells (AID 962); conditions: LYMP1-003 lymphoblastoid cells, MultiTox-Fluor live-cell protease fluorescence; series mostly up to 92.2 µM; further: potency means the concentration at half of the fitted maximal effect
# Procedure, shortened: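 LYMP1-003 human lymphoblastoid cells (2500/well) in complete medium were preincubated 5 hr at 37 C, then exposed to compounds for 16 hr at 37 C. Live-cell protease cleavage of GF-AFC read by fluorescence (Ex/Em 405/510); AC50 from Hill fits.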
# [10] = Cell Viability - LYMP1-003 - Assay at 40 hr (AID 964); conditions: LYMP1-003 lymphoblastoid viability; series mostly up to 92.2 µM; further: nearly all actives have a fitted effect of over 60% in size; further: potency means the concentration at half of the fitted maximal effect
# Procedure, shortened: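 Human lymphoblastoid LYMP1-003 cells, 2500/well in complete medium, rested 5 hr at 37 C, then exposed to compounds for 40 hr at 37 C. Viability read as intracellular ATP by CellTiter-Glo luminescence; AC50 from Hill fits of concentration-response data.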
# [11] = Cell Viability - LYMP2-004 (AID 966); conditions: LYMP2-004 lymphoblastoid cell viability, qHTS; series mostly up to 92.2 µM; further: nearly all actives have a fitted effect of over 65% in size; further: potency means the concentration at half of the fitted maximal effect
# Procedure, shortened: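 Human lymphoblastoid cells (2500/well) in complete medium were treated with compounds for 24 hr at 37 C, then intracellular ATP was measured by CellTiter-Glo luminescence. AC50 values came from Hill-equation fits of concentration-response data.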
# [12] = Cell Viability - LYMP2-013 (AID 970); conditions: LYMP2-013 lymphoblastoid cells viability; series mostly up to 92.2 µM; further: nearly all actives have a fitted effect of over 55% in size; further: potency means the concentration at half of the fitted maximal effect
# Procedure, shortened: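 Human lymphoblastoid cells, 2500/well, were preincubated 5 hr at 37 C, then treated with compounds for 24 hr at 37 C in complete medium. Intracellular ATP was read by CellTiter-Glo luminescence; AC50 from Hill-equation fits of concentration-response data.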
# [13] = Cell Viability - LYMP2-015 (AID 971); conditions: LYMP2-015 lymphoblastoid cell viability; series mostly up to 92.2 µM; further: nearly all actives have a fitted effect of over 55% in size; further: potency means the concentration at half of the fitted maximal effect
# Procedure, shortened: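 Human lymphoblastoid cells (2500/well) in complete medium were preincubated 5 hr at 37 C, then compound-treated 24 hr at 37 C. Intracellular ATP was read by CellTiter-Glo luminescence after 30 min at room temperature; AC50 came from Hill-equation concentration-response fits.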
# [14] = Cell Viability - LYMP2-017 (AID 972); conditions: LYMP2-017 lymphoblastoid cell viability; series mostly up to 92.2 µM; further: nearly all actives have a fitted effect of over 55% in size; further: potency means the concentration at half of the fitted maximal effect
# Procedure, shortened: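 Human lymphoblastoid cells (2500/well) were seeded in complete medium, held 5 hr at 37 C, then exposed to compounds for 24 hr at 37 C. Intracellular ATP was read by CellTiter-Glo luminescence after 30 min at room temperature, with AC50 values from Hill-equation fits.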
# [15] = Cell Viability - LYMP2-021 (AID 974); conditions: LYMP2-021 lymphoblastoid cells viability; series mostly up to 92.2 µM;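 further: compound exposure lasts 24 hours at 37 °C; nearly all actives have a fitted effect of over 55% in size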; further: potency means the concentration at half of the fitted maximal effect
# Procedure, shortened: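 Human lymphoblastoid cells (2500/well) were preincubated 5 hr at 37 C, then exposed to compounds for 24 hr at 37 C in complete medium. Intracellular ATP was read by CellTiter-Glo luminescence; AC50 came from Hill-equation fits of concentration-response data.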
# [16] = Cell Viability - LYMP2-023 (AID 975); conditions: LYMP2-023 lymphoblastoid cell viability; series mostly up to 92.2 µM; further: nearly all actives have a fitted effect of over 55% in size; further: potency means the concentration at half of the fitted maximal effect
# Procedure, shortened: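 Human lymphoblastoid cells (2500/well) were preincubated 5 hr at 37 C, then exposed to compounds for 24 hr at 37 C in complete medium. Cellular ATP was read by CellTiter-Glo luminescence, and AC50 came from Hill-equation fits.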
# [17] = Cell Viability - LYMP2-010 (AID 981); conditions: LYMP2-010 lymphoblastoid cell viability, qHTS; series mostly up to 92.2 µM; further: nearly all actives have a fitted effect of over 55% in size; further: potency means the concentration at half of the fitted maximal effect
# Procedure, shortened: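 Human lymphoblastoid LYMP2-010 cells (2500/well) were preincubated 5 hr at 37 C, then exposed to compounds for 24 hr at 37 C in complete medium. Intracellular ATP was measured by CellTiter-Glo luminescence after 30 min at room temperature; AC50 from Hill-fitted concentration-response.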
# [18] = Cell Viability - LYMP2-026 (AID 989); conditions: LYMP2-026 lymphoblastoid cell viability, qHTS; series mostly up to 92.2 µM; further: nearly all actives have a fitted effect of over 50% in size; further: potency means the concentration at half of the fitted maximal effect
# Procedure, shortened: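 Human lymphoblastoid cells (2500/well) in complete medium were preincubated 5 hr at 37 C, then exposed to compounds for 24 hr at 37 C. Cellular ATP was read by CellTiter-Glo luminescence; AC50 from Hill-equation fits of concentration-response data.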
# [19] = Cell Viability - LYMP1-002 - Assay at 40 hr (AID 994); conditions: LYMP1-002 lymphoblastoid cell viability; series mostly up to 92.2 µM; further: nearly all actives have a fitted effect of over 60% in size; further: potency means the concentration at half of the fitted maximal effect
# Procedure, shortened: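 Human lymphoblastoid cells, 2500/well in complete medium, were preincubated 5 hr at 37 C, then exposed to compounds for 40 hr at 37 C. Intracellular ATP was read by CellTiter-Glo luminescence after 30 min at room temperature; AC50 from Hill-equation fits.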
# [20] = qHTS assay for small molecule agonists of the antioxidant response element (ARE) signaling pathway measured by Nrf2-dependant transcriptional activity - cell viability counter screen (AID 720653; active means well fitted curve in the direction sought with a large enough effect in the repeat runs; an effect the other way counts as inactive or inconclusive; further: potency means the concentration at half of the fitted maximal effect); conditions: ARE-bla HepG2 viability, CellTiter-Glo ATP luminescence, 16 h; max response: stronger effect = lower value
# Procedure, shortened: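 Cytotoxicity counter screen: intracellular ATP quantified by CellTiter-Glo luminescence in the same ARE-bla HepG2 plates, after 16 h compound exposure and a 2 h beta-lactamase substrate step.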
smiles,measurement,setting,value
O=C(/C=C/c1ccc(O)c(O)c1)OC1C[C@](O)(C(=O)O)C[C@@H](O)[C@H]1O (some centres not stated),Potency,[1],inactive
same,Potency,[2],inactive
same,Potency,[3],inactive
same,outcome,[4],inactive
same,Potency,[5],inactive
same,Potency,[6],inactive
same,Potency,[7],inactive
same,Potency,[8],inactive
same,Potency,[9],inactive
same,Potency,[10],inactive
same,Potency,[11],inactive
same,Potency,[12],inactive
same,Potency,[13],inactive
same,Potency,[14],inactive
same,Potency,[15],inactive
same,Potency,[16],inactive
same,Potency,[17],inactive
same,Potency,[18],inactive
same,Potency,[19],inactive
same,max response,[20],-1.61% and -3.17%
c1ccc2c(c1)-c1cccc3c1c-2cc1ccccc13,Potency,[1],inactive
same,Potency,[2],inactive
same,Potency,[3],inactive
same,outcome,[4],inactive
same,Potency,[5],inactive
same,Potency,[6],inactive
same,Potency,[7],inactive
same,Potency,[8],inactive
same,Potency,[9],inactive
same,Potency,[10],inactive
same,Potency,[11],inactive
same,Potency,[12],inactive
same,Potency,[13],inactive
same,Potency,[14],inactive
same,Potency,[15],inactive
same,Potency,[16],inactive
same,Potency,[17],inactive
same,Potency,[18],inactive
same,Potency,[19],inactive
same,max response,[20],-12.4% and -4.83%
Cc1cc(O)c(C(C)(C)C)cc1Sc1cc(C(C)(C)C)c(O)cc1C,Potency,[5],39.8 µM (active)
same,Potency,[6],31.6 µM (active)
same,Potency,[7],31.6 µM (active)
same,Potency,[8],31.6 µM (active)
same,Potency,[9],39.8 µM (active)
same,Potency,[10],39.8 µM (active)
same,Potency,[11],31.6 µM (active)
same,Potency,[12],31.6 µM (active)
same,Potency,[13],39.8 µM (active)
same,Potency,[14],50.1 µM (active)
same,Potency,[15],31.6 µM (active)
same,Potency,[16],50.1 µM (active)
same,Potency,[17],31.6 µM (active)
same,Potency,[18],25.1 µM (active)
same,Potency,[19],39.8 µM (active)
Cc1cccc(O)c1C,Potency,[1],inactive
same,Potency,[2],inactive
same,Potency,[3],inactive
same,outcome,[4],inactive
same,Potency,[5],inactive
same,Potency,[6],inactive
same,Potency,[7],inactive
same,Potency,[8],inactive
same,Potency,[9],inactive
same,Potency,[10],inactive
same,Potency,[11],inactive
same,Potency,[12],inactive
same,Potency,[13],inactive
same,Potency,[14],inactive
same,Potency,[15],inactive
same,Potency,[16],inactive
same,Potency,[17],inactive
same,Potency,[18],inactive
same,Potency,[19],inactive
same,max response,[20],-1.51%
CCCCCCCC[N+](CCCCCCCC)(CCCCCCCC)CCCCCCCC,Potency,[1],12.6 µM (active)
same,Potency,[3],12.6 µM (active)
same,Potency,[5],3.98 µM (active)
same,Potency,[6],6.31 µM (active)
same,Potency,[7],10 µM (active)
same,Potency,[8],10 µM (active)
same,Potency,[9],12.6 µM (active)
same,Potency,[10],3.16 µM (active)
same,Potency,[11],7.94 µM (active)
same,Potency,[12],7.94 µM (active)
same,Potency,[13],7.94 µM (active)
same,Potency,[14],7.94 µM (active)
same,Potency,[15],7.94 µM (active)
same,Potency,[16],7.94 µM (active)
same,Potency,[17],3.16 µM (active)
same,Potency,[18],7.94 µM (active)
same,Potency,[19],3.98 µM (active)
same,Potency,[20],28.2 µM (active)
O=C(OCC(COC(=O)c1ccccc1)(COC(=O)c1ccccc1)COC(=O)c1ccccc1)c1ccccc1,Potency,[1],inactive
same,Potency,[2],inactive
same,Potency,[3],inactive
same,outcome,[4],inactive
same,Potency,[5],inactive
same,Potency,[6],inactive
same,Potency,[7],inactive
same,Potency,[8],inactive
same,Potency,[9],inactive
same,Potency,[10],inactive
same,Potency,[11],inactive
same,Potency,[12],inactive
same,Potency,[13],inactive
same,Potency,[14],inactive
same,Potency,[15],inactive
same,Potency,[16],inactive
same,Potency,[17],inactive
same,Potency,[18],inactive
same,Potency,[19],inactive
same,max response,[20],3.26%
CN1[C@H]2CC(OC(=O)[C@H](CO)c3ccccc3)C[C@H]1[C@H]1O[C@H]12 (some centres not stated),Potency,[1],inactive
same,Potency,[2],inactive
same,Potency,[3],inactive
same,outcome,[4],inactive
same,Potency,[5],inactive
same,Potency,[6],inactive
same,Potency,[8],inactive
same,Potency,[9],inactive
same,Potency,[10],inactive
same,Potency,[11],inactive
same,Potency,[12],inactive
same,Potency,[13],inactive
same,Potency,[14],inactive
same,Potency,[15],inactive
same,Potency,[16],inactive
same,Potency,[17],inactive
same,Potency,[18],inactive
same,Potency,[19],inactive
same,max response,[20],0.433% and 4.93%
CCCCCC/C(C=O)=C\c1ccccc1,Potency,[1],inactive
same,Potency,[2],inactive
same,Potency,[3],inactive
same,outcome,[4],inactive
same,Potency,[5],inactive
same,Potency,[6],inactive
same,Potency,[7],inactive
same,Potency,[8],inactive
same,Potency,[9],inactive
same,Potency,[10],inactive
same,Potency,[11],inactive
same,Potency,[12],inactive
same,Potency,[13],inactive
same,Potency,[14],inactive
same,Potency,[15],inactive
same,Potency,[16],inactive
same,Potency,[17],inactive
same,Potency,[18],inactive
same,Potency,[19],inactive
same,max response,[20],3.47%
